DAX1 inh-1 – DAX1 (NR0B1) inhibitors, primary screen, cell-based, HEK293, Gal4-DAX1, luciferase luminescence. Nuclear receptor subfamily 0 group B member 1 (Homo sapiens), P51843. 0.99% of 340,000 active. HEK293 Gal4-DAX1 luciferase reporter. inhibition, % at 6.75 µM;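 active = inhibition above the mean over all tested compounds plus 3 SD, cut at about 4.2% in these data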;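 note: inhibition shows as a rise in luminescence from relieved DAX1 repression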
Target sequence (P51843 207-470 limits assumed): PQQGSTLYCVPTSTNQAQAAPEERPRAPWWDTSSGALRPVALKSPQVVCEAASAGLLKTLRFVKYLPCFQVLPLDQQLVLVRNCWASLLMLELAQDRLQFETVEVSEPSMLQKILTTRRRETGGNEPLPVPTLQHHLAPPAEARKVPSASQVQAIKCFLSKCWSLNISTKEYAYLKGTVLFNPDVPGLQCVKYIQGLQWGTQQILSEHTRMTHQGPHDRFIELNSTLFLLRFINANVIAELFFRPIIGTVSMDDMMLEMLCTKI
ssDAF12 agonist – S. stercoralis DAF-12 nuclear receptor activators, primary screen, cell-based, luminescence, HEK293, GRIP1 co-expression, lit1-tk-luc; HEK293 ssDAF-12/GRIP1 lit1-tk-luc reporter; % of 3 µM dafachronic acid response; activation, % at 6.8 µM; 1% of 370,000 active; AID 652126, 2013;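 active = activation above the mean over all tested compounds plus 3 SD, cut at about 0.9% in these data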
DAX1 inh-2 – DAX1 (NR0B1) inhibitors on StAR promoter, primary screen, cell-based, luminescence, SF-1 (NR5A1), full-length DAX-1 | AID 652010, 2013 | inhibition, % at 6.8 µM | 1.1% of 370,000 active | HEK293T StAR-luciferase reporter, SF-1/DAX-1 repression relief;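 active = inhibition above the mean over all tested compounds plus 3 SD, cut at about 3.6% in these data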;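 note: higher inhibition means more luminescence from relief of DAX-1 repression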
hgDAF12 agonist – H. glycines DAF-12 receptor agonists, primary screen, cell-based, luminescence, HEK293, GAL4 fusion, UAS-luciferase. HEK293 GAL4-hgDAF12 UAS-luciferase reporter, agonist luminescence; normalized to butyrate control. activation, % at 6.8 µM. 1.8% of 370,000 active. Nuclear hormone receptor DAF-12 (Heterodera glycines), GAL4 fusion;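 active = activation above a cutoff set at the mean of all screened compounds plus 3 SD, cut at about 10% in these data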
GAA850 FXN act – FXN promoter activators, primary screen, cell-based, luciferase luminescence, HEK293 lucGAA850 | HEK293 lucGAA850 FXN promoter luciferase reporter, 24 h; percent of 10 µM SAHA response | activation, % at 6 µM | 0.56% of 360,000 active | AID 540364, 2011;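 active = activation above the average of all compounds screened plus 3 SD, cutoff fixed separately per campaign, cut at about 7.5% in these data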
hcDAF12 agonist – H. contortus DAF-12 nuclear receptor activators, primary screen, cell-based, luminescence, HEK293, lit1-tk-luc reporter. HEK293 hcDAF-12 lit1-tk-luc reporter; 0% DMSO, 100% Δ7-dafachronic acid. 1.4% of 370,000 active. AID 652067, 2013. activation, % at 6.8 µM;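 active = activation above the mean of all tested compounds plus 3 SD, cut at about 5.5% in these data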
DAX1 conf – DAX1 (NR0B1) inhibitors relieving SF-1 repression, confirmation, cell-based, luminescence, HEK293T, full-length DAX-1, SF-1 activated StAR promoter. shares compounds with DAX1 inh-2. HEK293T StAR-promoter luciferase reporter, SF-1/DAX-1 repression. inhibition, % at 6.8 µM. 87% of 2,400 active;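 active = inhibition above the average of every tested compound plus 3 SD, cut at about 3.8% in these data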
SF1 mutant ctr – StAR reporter signal changes without DAX1, counter-screen for DAX1 inhibitor project, cell-based, luminescence, AF-2 mutant SF-1, transactivation | inhibition, % at 6.8 µM | shares compounds with DAX1 inh-2 | 78% of 2,400 active | HEK293 StAR-luciferase, SF-1 AF2 mutant;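 active = inhibition above the mean of all tested compounds plus 3 SD, cut at about 3% in these data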
LXR ag – LXR agonists, Gal4 luciferase reporter, confirmation, counter-screen for hcDAF-12 agonist project, cell-based, luminescence, HEK293, H. contortus campaign | shares compounds with hcDAF12 agonist | activation, % at 6.8 µM | 3,400 tested, under 10 active | HEK293 Gal4-LXR tk-luc reporter, 24 h; normalized: DMSO 0%, positive control 100%;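 active = mean percent activation of the reporter above a cutoff set as the average over tested compounds plus their standard deviation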
hcDAF12 conf – H. contortus DAF-12 receptor agonists, confirmation, cell-based, luminescence, HEK293, lit1-tk-luc, triplicate. shares compounds with hcDAF12 agonist. 61% of 3,400 active. HEK293 hcDAF-12 lit1-tk-luc reporter; % of Δ7-dafachronic acid response. activation, % at 6.8 µM;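 active = mean activation across triplicate tests above the threshold derived from the earlier primary screen, cut at about 5.5% in these data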
hgDAF12 conf – H. glycines DAF-12 receptor agonists, confirmation, cell-based, luminescence, HEK293, GAL4-LBD fusion; shares compounds with hgDAF12 agonist; HEK293 GAL4-hgDAF12 luciferase reporter, agonist mode; percent of butyrate response; activation, % at 6.8 µM; 80% of 3,300 active; AID 743050, 2013;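 active = mean activation over triplicate wells above the hit cutoff derived from the earlier primary screen, cut at about 11% in these data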
LXRb DAF12 ctr – LXR agonists, Gal4 luciferase reporter, confirmation, counter-screen for hgDAF-12 agonist project, cell-based, luminescence, HEK293, H. glycines campaign | shares compounds with hgDAF12 agonist | 24 h | activation, % at 6.8 µM | 3,300 tested, under 10 active;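 active = mean activation of the triplicate above a set limit carried over from the primary screen, none filed active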
Of the large screens only hits and unclear results are named; the others gave an inactive call (follow-up assays come after a bar, where shown). This is a sample that favours compounds with a hit; in the whole collection about 4.5% have one here.

O=C(Cc1ccccc1)NCCc1cnc[nH]1	none
COc1ccc(C(C)=O)cc1CC1(C)C(=O)Nc2ccc(OC(F)(F)F)cc21 (stereo not given)	none (no result: DAX1 inh-1)
CC(C)C[C@H](NC(=O)OCC1c2ccccc2-c2ccccc21)C(=O)O	DAX1 inh-2 5.8, hgDAF12 agonist 15.9 | DAX1 conf 6.6 | SF1 mutant ctr 5.8 | hgDAF12 conf 11.8 | LXRb DAF12 ctr inactive
Cc1nc2cc(NC(=O)N3c4ccccc4CC3C)ccc2n1C (stereo not given)	ssDAF12 agonist 1.3, DAX1 inh-2 6.0, hcDAF12 agonist 6.9 | DAX1 conf 18 | SF1 mutant ctr 7.7 | LXR ag inactive | hcDAF12 conf 8.2
Cc1sc2nc(COC(=O)CNC(=O)c3ccc(F)cc3Cl)[nH]c(=O)c2c1C	none (no result: DAX1 inh-1, GAA850 FXN act)
Cc1ccc(OCCSc2ncccn2)c(C)c1	DAX1 inh-1 5.1, DAX1 inh-2 8.2, hgDAF12 agonist 23.0 | DAX1 conf 11.8 | SF1 mutant ctr 8.2 | hgDAF12 conf 16.4 | LXRb DAF12 ctr inactive
COc1ccc(NC(=O)c2ccc3snnc3c2)cc1	none
C=C(C)C(=O)Nc1ccc2nn(-c3ccccc3O)nc2c1	ssDAF12 agonist 1.6, DAX1 inh-2 7.9, hgDAF12 agonist 20.4, hcDAF12 agonist 8.0 | DAX1 conf 13.4 | SF1 mutant ctr 7.7 | LXR ag inactive | hcDAF12 conf 10.1 | hgDAF12 conf 20.3 | LXRb DAF12 ctr inactive
Fc1cccc(Cl)c1C1SCc2nc3ccccc3n21 (stereo not given)	none (no result: DAX1 inh-1, GAA850 FXN act)
